IEC-6 cytotox – cytotoxicity in IEC-6 intestinal epithelial cells, primary screen, cytotoxicity control for KLF5 inhibitor project, cell-based, luminescence | IEC-6 cytotoxicity, luminescence viability | inhibition, % at 5 µM | 290,000 compounds, 0.78% hits | AID 1825, 2009; in the data active means inhibition above about 22%
KLF5 inhibitor – KLF5 expression inhibitors, primary screen, DLD-1 cells, luminescence | inhibition, % at 5 µM | DLD-1 KLF5 promoter-luciferase reporter | 290,000 compounds, 0.23% hits | AID 1700, 2009;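 active means inhibition above a per-plate limit of that plate's mean compound inhibition plus 3 SD, cut at about 60% in these data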;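 further: higher means less KLF5 promoter-driven luciferase light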
aSyn UTR inh – MLPCN primary screen, SNCA 5' untranslated region; alpha-synuclein 5'UTR reporter, inhibitor activity; inhibition, % (tested at 7.5 µM); 300,000 compounds, 0.82% hits; in the data active means inhibition above about 60%;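 further: H4 neuroglioblastoma cells stably carrying SNCA 5'UTR luciferase fusion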
SKKanGAS inh – S. pyogenes SKKanGAS growth inhibitors in kanamycin, primary screen, streptokinase expression inhibitor project, SKKanGAS strain, BacTiter-Glo luminescence | inhibition, % at 7.5 µM | AID 1662, 2009 | 300,000 compounds, 1.3% hits | 6 h;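 active means mean replicate score, as percent of positive control median, at least 50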;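 further: strain carries kanamycin resistance gene driven by streptokinase promoter and grows in 40 µg/ml kanamycin; loss of luminescence reflects streptokinase promoter inhibition or plain growth inhibition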
CSC inhib – cancer stem cell viability inhibitors, primary screen, luminescence; cancer stem cell-like cells viability; inhibition, % at 7.5 µM; 300,000 compounds, 1.1% hits; AID 2717, 2010; in the data active means inhibition above about 75%; tested in HMLE shEcad cells
A number is an active result; – = inactive; ? = inconclusive; · = no result given. A selection: hits, their analogues and other compounds. The true share with any hit is near 3%.

SMILES | IEC-6 cytotox | KLF5 inhibitor | aSyn UTR inh | SKKanGAS inh | CSC inhib
CCN(Cc1ccccc1)c1ccc(/C=N/N=C(N)N)cc1 | – | – | 94 | – | 102
O=C(Nc1nc(-c2cccs2)cs1)c1ccc(S(=O)(=O)N2CCCCC2)cc1 | – | – | – | – | –
CC(=O)c1sc2nc(-c3cccs3)ccc2c1N | – | – | – | – | –
O=C(/C=C/c1ccco1)Nc1ccc(-c2nc3ccccc3[nH]2)cc1 | – | – | 89 | – | –
Cc1ccc(C)c(-n2c(-c3csc(C)c3C)n[nH]c2=S)c1 | – | – | – | – | –
O=S(=O)(Nc1cccc2ccccc12)c1ccccc1 | – | – | – | – | ·
CC1CCC(C(C)C)C(OC(=O)C[n+]2cc(-c3ccc(Cl)cc3)n3c2CCC3)C1 (stereo not given) | – | – | – | – | –
COc1cc(/C=C/C(=O)c2ccc(NS(=O)(=O)c3ccc(C)cc3)cc2)cc(OC)c1O | – | – | – | – | 80
CC1=Nc2ccccc2/C1=C/c1nc(-c2ccc(C)s2)oc1O | – | – | – | – | –
O=C(/C=C/Sc1ccccc1)c1ccc(Cl)cc1 | – | – | – | – | 102
COc1ccc(C(=O)/C=C/C(=O)N(CC(=O)NC2CCCCC2)Cc2cccs2)c(O)c1 | – | – | 70.6 | – | 76.1
Cc1cccc(C(=O)NNC2=C(C(=O)C(F)(F)F)CCC2)c1O | – | – | – | 104 | 110
COc1ccc(F)cc1CN1CCN(c2ncnc3scc(-c4ccccc4)c23)CC1 | – | – | 98 | – | –
CC(=O)N1CC(C(=O)Nc2ccc3c(c2)OCO3)Oc2ccccc21 (stereo not given) | · | · | · | · | –
CC(=O)c1c(C)[nH]c(C(=O)Nc2ccc(C)cn2)c1C | – | – | 84.9 | – | –
NC(=O)CC(NC(=O)c1ccc(Br)cc1)c1ccc(NCc2ccc(F)cc2)c([N+](=O)[O-])c1 (stereo not given) | · | · | – | – | ?
O=C(Cc1cccc2ccccc12)N/N=C/c1ccc2cccc(O)c2n1 | – | – | – | 71 | –
CC1=NN(c2ccccc2)C(=O)/C1=C/c1c(O)n(-c2ccc(F)cc2)[nH]c1=O | – | – | – | – | 87
CCOc1ccc(OCC(=O)N(CCC2=CCCCC2)c2c(N)n(Cc3ccccc3)c(=O)[nH]c2=O)cc1 | · | · | – | – | 75.8
COc1cc(OC)cc(-c2nnc(NC(=O)c3ccc4c(c3)OCCO4)o2)c1 | – | – | – | 108.9 | –
Cc1nc(-c2ccccn2)nc(N(C)c2ccccc2)c1Cl | – | – | – | 92.6 | ·
Cc1cc(/C=C2\SC(=S)N(C)C2=O)c(C)n1-c1ccc(O)cc1 | – | – | – | 65 | –
COCc1cc(Sc2c(Cl)cccc2Cl)nc(-c2ccccc2)n1 | – | – | – | 66.5 | –
O=C(NC(=S)Nc1ccc(-c2nc3ncccc3o2)cc1)c1ccccc1F | – | – | – | 52 | –
O=C(Cn1sc2ccccc2c1=O)NC12CC3CC(CC(C3)C1)C2 | – | – | – | 89 | –
SMILES | IEC-6 cytotox | KLF5 inhibitor | aSyn UTR inh | SKKanGAS inh | CSC inhib
CCCCNC(=O)c1sc2nc(C)cc(COC)c2c1-n1cccc1 | – | – | – | – | –
CCOc1ccc(-c2cnc3ccccc3n2)cc1 | – | – | 92 | – | –
c1ccc(-n2nnc3c(N4CCOCC4)ncnc32)cc1 | – | – | 75 | – | –
COc1ccc2[nH]c(=O)c(CN(Cc3cccs3)S(=O)(=O)c3cccc4nsnc34)cc2c1 | – | – | 76 | – | ·
COc1ccc(OC)c(S(=O)(=O)N/N=C\c2cn(CC(N)=O)c3ccccc23)c1 | – | – | – | – | –
CCNc1nc(SCCOc2ccc(Cl)cc2Cl)nc(N(C)C)n1 | – | – | – | – | ·
COc1ccc(N2CCN(C3CCCN(Cc4cccc(C(C)=O)c4)C3)CC2)cc1 (stereo not given) | – | – | – | – | –
Cn1c(-c2ccccc2)cnc1SCC(=O)N1CCCc2ccccc21 | – | – | – | – | –
Cc1ccc(/C=C2/SC(=S)N(c3ccc(S(=O)(=O)Nc4nccs4)cc3)C2=O)cc1 | – | – | – | – | –
CC[C@@H]1CC=C[C@H]2[C@H]1C(=O)N(Cc1ccccc1)[C@H]2c1ccc(OC)c(Cl)c1 | · | · | – | 59 | 77
CCCn1c(=O)c(C(=O)NNC(=O)c2ccccc2Cl)c(O)c2ccccc21 | – | – | – | 86.1 | ·
COc1ccc(-c2nc(-c3cccs3)no2)cc1 | – | – | 83 | – | –
O=C(Nc1cccc(NC(=O)c2ncn[nH]2)c1)c1cccc(Cl)c1 | – | – | – | – | –
Cc1ccc(-n2[nH]c(C)c(C=Nc3ccc(Br)cn3)c2=O)cc1 | – | – | – | – | –
Cc1cc(C(N)=O)c2ccccc2n1 | – | – | – | – | –
Cc1ccc(C(=O)c2c3ccc([N+](=O)[O-])cc3[n+]([O-])n2CCCN)cc1 | · | · | 63.3 | – | –
O=C(N/N=C/c1sc2ccccc2c1O)c1ccccc1 | – | – | 82 | 90 | –
CCOc1ccccc1N(C(=O)Nc1ccc(Cl)cc1)C1=NCCS1 | – | – | – | · | 83.8
CCCCN=Cc1c(C)[nH]n(-c2ccccc2)c1=S | – | – | – | – | –
C=CCNC(=O)CN1C(=O)C2C3c4ccccc4C(c4ccccc43)C2C1=O (stereo not given) | – | – | – | – | –
O=C(Nc1ccc(Br)cc1C(=O)O)c1ccc2c(c1)C(=O)N(Cc1ccccc1)C2=O | – | – | – | 76 | –
Cc1nn2cc(-c3ncc(C(F)(F)F)cc3Cl)cnc2c1Br | – | – | – | – | –
C[C@@H]1CC=C[C@H]2[C@H]1C(=O)N(Cc1ccccc1)[C@H]2c1ccc2ccccc2c1Br | · | · | – | 57 | ·
COc1ccc(-c2cc([C@H]3[C@H]4C=CC[C@@H](C)[C@@H]4C(=O)N3Cc3ccccc3)ccc2F)cc1OC | · | · | – | – | –
COc1cc(C(=O)NN2C(=O)NC3(CCC(C)CC3)C2=O)ccc1OC(F)F (stereo not given) | · | · | · | · | –
CCOC(=O)C1CCCN(C(=O)c2ccc3c(c2)N(C)C(=O)/C(=C/c2ccccc2Cl)S3)C1 (stereo not given) | – | – | – | 105 | –
CN1C(=O)/C(=C/c2ccccc2Cl)Sc2ccc(C(=O)N3CCCC3)cc21 | – | – | – | 99 | –
Oc1ccccc1/C=N/NC(=S)NC1CC2CCC1C2 (stereo not given) | – | – | – | 69.7 | –

From PubChem
